# Bioassay records deposited in PubChem BioAssay by National Center for Advancing Translational Sciences (NCATS).
# Tau fibril ThT: qHTS for Inhibitors of Tau Fibril Formation, Thioflavin T Binding; Microtubule-associated protein tau (Homo sapiens), P10636; 2.1% of 270,000 active; recombinant tau K18 P301L, heparin-induced fibrillization, ThT fluorescence; Potency, µM (doses to about 57.4 µM), for the others: at the highest dose activity, negative = inhibition, hits mostly inhibitors; AID 1460, 2008; also: nearly all actives have a fitted effect of over 55% in size
# Target sequence (P10636 561-689 P618L limits assumed): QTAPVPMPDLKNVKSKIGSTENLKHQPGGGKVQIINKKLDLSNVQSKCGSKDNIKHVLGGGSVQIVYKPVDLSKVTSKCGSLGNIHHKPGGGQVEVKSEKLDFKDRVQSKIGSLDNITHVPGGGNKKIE
#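 ThT emission at 510 nm, taken 1 hr after adding 30 uM dye, quantifies aggregates formed when 20 uM heparin acts on human tau K18 P301L for 6 hr at 37 C.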
# TRb-SRC2 inh: qHTS for Inhibitors of the Interaction of Thyroid Hormone Receptor and Steroid Receptor Coregulator 2 | Potency, µM (doses to about 106 µM), without a hit: top-dose activity change, negative = inhibition, hits mostly inhibitors | TRbeta-SRC2 peptide binding, fluorescence polarization; receptor liganded with 1 µM T3 | 0.065% of 280,000 active | Thyroid hormone receptor beta (Homo sapiens), P10828 | AID 1469, 2008;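 also: plate controls were bound peptide for no effect and peptide without receptor for full effect; nearly all actives have a fitted effect of over 50% in size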
#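 Human TRb ligand-binding domain (0.6 uM) is mixed with 20 nM Texas Red SRC2 peptide and 1 uM T3; after compound addition and 5 hr at ambient temperature, polarization is measured and normalized to unbound and bound controls.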
# Tau fluor cs: Counterscreen qHTS for Inhibitors of Tau Fibril Formation, Fluorescence Polarization; Potency, µM (highest dose often 57.7 µM), inactives show at the top dose activity change, negative = decrease; 0.93% of 280,000 active; tau K18 P301L Alexa594 fluorescence, heparin fibrillization; AID 1463, 2008; also: nearly all actives have a fitted effect of over 55% in size
#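 Human tau K18 P301L (15 uM unlabeled, 0.24 uM Alexa 594-labeled) in 100 mM sodium acetate pH 7 with 20 uM heparin, 6 hr at 37 C. ThT 30 uM added, 1 hr ambient; Alexa 594 FP and total fluorescence read at 555/632 nm.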
# TR SRC2 fluor cs: Total Fluorescence Counterscreen for Inhibitors of the Interaction of Thyroid Hormone Receptor and Steroid Receptor Coregulator 2; TRb/SRC2 Texas Red total fluorescence interference; Potency, µM (highest dose often 106 µM), for the others: top-dose fluorescence change, negative = quenching; 0.29% of 280,000 active; AID 1479, 2009; active = well fitted curve in either direction with a large enough effect; inconclusive = small, poorly fitted or top-dose-only effect
#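 Human TRβ ligand-binding domain (0.6 uM) and Texas Red SRC2 peptide (20 nM) in Tris buffer with 1 uM T3 and 5% DMSO were incubated with pinned compound for 5 hr at ambient temperature. Total fluorescence was computed as S + 2P (555/632 nm).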
# RGS12 GoLoco inh: qHTS Assay for Inhibitors of RGS12 GoLoco Motif Activity (Red Fluorophore); AID 880, 2007; Guanine nucleotide-binding protein G(i) subunit alpha-1 (Homo sapiens), P63096; 0.44% of 230,000 active; Gai1:RGS12 GoLoco peptide FP, rhodamine, 10 min; Potency, µM (series often up to 61.6 µM), for inactives: top-dose activity, negative = inhibition, hits mostly inhibitors; active = well fitted inhibition curve with a large enough effect, not every such curve was filed as active; inactive = no such curve, though single readings can be large or run the other way; also: nearly all actives have a fitted effect of over 30% in size
# Target sequence (P63096 whole entry, looked up): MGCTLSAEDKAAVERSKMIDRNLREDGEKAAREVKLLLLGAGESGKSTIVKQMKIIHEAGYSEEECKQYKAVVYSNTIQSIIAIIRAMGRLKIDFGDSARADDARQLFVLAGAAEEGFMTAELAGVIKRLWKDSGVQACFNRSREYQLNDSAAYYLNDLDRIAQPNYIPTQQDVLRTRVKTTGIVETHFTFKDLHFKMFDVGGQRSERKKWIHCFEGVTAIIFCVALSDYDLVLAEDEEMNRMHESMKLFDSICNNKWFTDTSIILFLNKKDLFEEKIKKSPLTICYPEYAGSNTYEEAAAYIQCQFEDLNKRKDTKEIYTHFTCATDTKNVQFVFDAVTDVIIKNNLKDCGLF
# Tau fibril FP: qHTS for Inhibitors of Tau Fibril Formation, Fluorescence Polarization; Microtubule-associated protein tau (Homo sapiens), P10636; K18 P301L tau heparin fibrillization, Alexa594 FP, 6 h; Potency, µM (doses to about 57.7 µM), for the others: at the top dose activity, negative = inhibition, most hits filed as inhibitors; 0.39% of 280,000 active; AID 1468, 2008; also: nearly all actives have a fitted effect of over 55% in size
#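 Steps: dispense K18 P301L tau (15 uM plus 0.24 uM Alexa 594 tracer, final) in pH 7 sodium acetate; add compound; add heparin (20 uM final); incubate 6 hr, 37 C; add ThT (30 uM final); after 1 hr ambient, read FP.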
# Active calls of the source: *; ? = inconclusive; nt = not tested or not shown; ! = not active in a repeat; [ ] = dose if it differs, or a comment. An excerpt weighted towards active compounds, which were near 3.1% of everything screened. Unless noted, calls follow the shape of the dose curve; as a rule, active = well fitted curve in the direction sought with a large enough effect; inconclusive = small, poorly fitted or top-dose-only effect, or another doubt; inactive = no such curve, though single readings can be large; an effect the other way counts as inactive or inconclusive. Unless noted, % is scaled to controls: 0 for no effect and ±100 for the full control effect; potency is read from the fitted curve at half-maximal effect.
SMILES,Tau fibril ThT,TRb-SRC2 inh,Tau fluor cs,TR SRC2 fluor cs,RGS12 GoLoco inh,Tau fibril FP
Cc1ccc(NC2=C(N3CCOCC3)C(=O)c3ccccc3C2=O)cc1,?,10%,?,-1%,0%,?
O=C1NC(=NCc2ccccc2)S/C1=C\c1ccccc1,3%,-4%,-2%,-28%,7%,-4%
N#Cc1ccc(-c2ccco2)nc1SCC(=O)c1ccc(Cl)cc1,5µM*,-6%,?,-10%,20%,-4%
COC(=O)c1ccccc1NC(=O)CN1CCC(n2nnc3cc(C)ccc32)CC1,-6%,1%,-3%,-6%,2%,4%
N#CC1=C2SCN(C3CCCCC3)CN2C(=O)CC1c1ccc(Cl)cc1 (stereo not drawn),28µM*,-2%,-24%,-1%,nt,?
COc1ccc(/C=N/NC(=O)c2cc(-c3cccn3C)n[nH]2)cc1OC,?,7%,-23%,-3%,-2%,-11%
CN1CCc2c(sc3c2C(=O)NC(c2cccs2)N3)C1 (stereo not drawn),13µM*,?,-18%,45µM*[fluorescent],31%,?
CCN(CC)S(=O)(=O)c1ccc(/C=C/C(=O)Nc2ccc(N3CCOCC3)cc2)cc1,16µM*,-3%,32µM*[quencher],-4%,2%,?
Cc1cc(-c2ccco2)n(-c2ccccc2)n1,32µM*,-12%,-14%,3%,148%,?
CCc1ccc(NS(=O)(=O)c2ccc3[nH]c4c(c3c2)CCCCCC4)cc1,18%,4%,?,-12%,nt,?
O=C(Cn1c(=O)n(Cc2nc(-c3ccccc3)no2)c(=O)c2ccccc21)Nc1cccc(C(F)(F)F)c1,19%,-2%,?,0%,nt,10µM*
CCOC(=O)c1cc(C)sc1NC(=O)c1ccc(Cl)s1,-8%,2%,-16%,2%,12%,-15%
COc1cc2cccc(OC)c(=O)c2c(O)c1OC,?,10%,-3%,-2%,10%,7%
CCOC(=O)c1sc(NC(=O)Nc2ccccc2Cl)cc1C,-8%,-1%[53 µM],8.9µM*[quencher],0%[53 µM],17%,?
Cc1cc(SCC(=O)c2ccccc2)nc2ccccc12,nt,nt,nt,nt,3%[14.2 µM],nt
COc1ccccc1CNc1ccc(N2CCCCC2)cc1,22µM*,8%,?,4%,-6%,?
O=[N+]([O-])c1cccc(S(=O)(=O)Nc2nc3ccccc3nc2Nc2cccc(S(=O)(=O)N3CCCCC3)c2)c1,16µM*,-13%,?,-1%,1%,-9%
Cc1nc(-c2cccc(NC(=O)Nc3ccc([N+](=O)[O-])cc3)c2)no1,?,6%,8.9µM*[quencher],0%,nt,13µM*
CCCCCCCC1=Cc2ccccc2C(CC(C)=O)N1C(=O)OC (stereo not drawn),9%[11.5 µM],-1%[11.2 µM],1%[11.6 µM],-1%[11.2 µM],5%[14.2 µM],-2%[11.6 µM]
Cc1nc(C)c(-c2csc(Nc3cccc(O)c3)n2)s1,4.5µM*,-3%,18µM*[quencher],-7%,13%,?
COc1ccc(C)cc1NC(=O)CCS(=O)(=O)c1ccc2c(c1)CCN2C(C)=O,-3%,5%,-5%,-4%,7%,-1%
CCc1nnc(NC(=O)CSc2nnc(C3CCCCC3)n2-c2cccc(Cl)c2)s1,-15%,-4%,-9%,-1%,-4%,-4%
COc1cc(CNc2ccc(N3CCOCC3)cc2)cc(Br)c1OC,?,-1%,-18%,-4%,-15%,1%
O=C(COC(=O)C1CCN(/C=C/C(=O)C(F)(F)F)CC1)Nc1ccccc1,-5%,5%,-8%,-3%,5%,-2%
COc1cc(Nc2nc(SCc3cccc(Cl)c3)nc3ccccc23)cc(OC)c1,?,2%,?,-1%,nt,7.9µM*
SMILES,Tau fibril ThT,TRb-SRC2 inh,Tau fluor cs,TR SRC2 fluor cs,RGS12 GoLoco inh,Tau fibril FP
O=C(Nc1ccc(Cl)c(Cl)c1)Nc1ccccc1NS(=O)(=O)c1cccs1,?,11%,7.1µM*[quencher],-2%,-4%,14µM*
CC(NC(=O)c1c(O)nc2ccccn2c1=O)c1ccccc1 (stereo not drawn),-1%,-7%,-9%,18µM*[quencher],nt,-12%
O=C(N/C(=C/c1cccnc1)C(=O)N1CCOCC1)c1ccco1,7%,0%,8%,0%,-2%,4%
C=C(C)CSCc1nc2ccccc2[nH]1,1%,0%,4%,-3%,5%,1%
CCCC1=NN2C(=N)/C(=C\c3cc(C)n(Cc4ccccc4)c3C)C(=O)N=C2S1,-18%,-2%,-13%,-6%,5%,4%
O=C(O)CSc1cc(C(=O)c2ccccc2O)cn2c(=O)c3c(-c4ccccc4)csc3nc12,25µM*,17%,-12%,-5%,19%,-4%
CCOc1ccc2nc(Cl)c(C3CC(c4ccc(OC)cc4)=NN3S(C)(=O)=O)cc2c1 (stereo not drawn),-8%,-17%[1.83 µM],?,-54%[1.83 µM],nt,35µM*
CC(=O)NC1C(=O)N(CC(C)C)c2ccccc21 (stereo not drawn),-15%,12%,-8%,1%,-18%,0%
Cc1cccc(Cn2c(C)c(C)c3cc(C(=O)NCc4ccc(C)o4)ccc32)c1,-3%,-1%,-8%,-1%,nt,8%
Cc1nc(NC(=O)c2ccccc2)sc1-c1csc(Nc2ccc(F)cc2)n1,11µM*,6%,14µM*[quencher],3%,29%,?
O=C(NCCN1CCCC1)c1ccccc1Cl,-8%,1%,-10%,-1%,4%,-2%
O=C(N/N=C/c1ccc([N+](=O)[O-])o1)c1ccncc1,?,0%,1%,0%,9%,-2%
